Assay outcomes: PubChem, Broad Institute
A selection: hits, their analogues and other compounds. The true share with any hit is near 4%.
ERAP1 inh: human ERAP1 aminopeptidase inhibitors, primary screen, biochemical, single point, plate reader; Endoplasmic reticulum aminopeptidase 1 (Homo sapiens), Q9NZ08; recombinant ERAP1, Leu-AMC fluorescence, 60 min; inhibition, % at 10.7 µM; 340,000 tested, 0.15% active; AID 652197, 2013;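 active = mean replicate inhibition of at least 30%, or all replicates individually reaching that 30% level; inactive = mean below 30% and not every replicate reaching it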
RAD52 anneal inh: RAD52 DNA annealing inhibitors, primary screen, biochemical, FRET, single point, set 2; recombinant RAD52 DNA annealing, FRET fluorescence; 360,000 tested, 0.46% active; DNA repair protein RAD52 homolog (Homo sapiens), P43351; AID 651710, 2012; inhibition, % at 18.7 µM;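 active = every replicate showing at least 50% inhibition; inconclusive = mean inhibition at least 50% but not in every replicate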
Target sequence (P43351 whole entry, looked up): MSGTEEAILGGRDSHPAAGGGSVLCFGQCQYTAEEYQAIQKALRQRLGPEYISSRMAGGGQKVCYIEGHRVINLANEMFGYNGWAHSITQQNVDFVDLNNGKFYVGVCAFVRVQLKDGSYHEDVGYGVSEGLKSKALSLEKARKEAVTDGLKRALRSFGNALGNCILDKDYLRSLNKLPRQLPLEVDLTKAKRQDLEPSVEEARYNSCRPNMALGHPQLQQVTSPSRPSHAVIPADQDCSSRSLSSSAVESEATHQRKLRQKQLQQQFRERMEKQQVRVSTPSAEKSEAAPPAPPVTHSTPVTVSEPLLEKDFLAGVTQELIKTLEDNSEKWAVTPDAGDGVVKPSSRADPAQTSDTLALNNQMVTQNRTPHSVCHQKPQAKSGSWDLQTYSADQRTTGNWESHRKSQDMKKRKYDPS
DENV2 CPE rescue: inhibitors of DENV2 cytopathic effect, primary screen, cell-based, plate reader, single concentration; 350,000 tested, 1.7% active; DENV2-infected cells, cytopathic effect rescue; CPE inhibition, % at 9.99 µM; in the data active = CPE inhibition above about 20%, passing the limit was not always enough; inconclusive = no clear call, values can overlap the other calls; tested in BHK-21 cells
FGF22 binding: binders of human FGF22 protein, primary screen, FGF22 synaptogenesis inhibitor project, biophysical, thermal shift, single point; Fibroblast growth factor 22 (Homo sapiens), Q9HCT0; activity (Tm shift, normalised), % at 9.99 µM; 340,000 tested, 1.5% active; recombinant FGF22 thermal shift, SYPRO orange fluorescence; percent of sucrose octasulfate shift, DMSO zero; AID 651658, 2012;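 active = mean Tm shift, scaled 0 neutral to 100 positive control, at about 1.3% or above, every replicate too, limit read from the data; inconclusive = no clear call, values can overlap the other calls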
Target sequence (Q9HCT0 whole entry, looked up): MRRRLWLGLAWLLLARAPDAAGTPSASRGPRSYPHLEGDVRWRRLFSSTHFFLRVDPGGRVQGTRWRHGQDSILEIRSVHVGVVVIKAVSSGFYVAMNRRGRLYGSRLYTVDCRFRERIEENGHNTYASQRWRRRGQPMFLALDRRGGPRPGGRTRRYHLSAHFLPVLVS
MLL AF4-AF9 inh: inhibitors of AF4 peptide binding to AF9, primary screen, biochemical, AlphaScreen, biotin-AF4 peptide, FLAG-AF9, single point | inhibition, % at 10 µM | 350,000 tested, 0.47% active | Protein AF-9 (Homo sapiens), P42568;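 active = every replicate reaching a set inhibition limit, whatever the replicate mean, cut at about 25% in these data; inconclusive = mean inhibition reaches that limit but some replicates miss it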
DNA binder FP: DNA-binding compounds via dye displacement, dose response, artefact control for RAD52 inhibitor project, biochemical, fluorescence polarization, cherry-pick; shares compounds with RAD52 anneal inh; Salmon sperm DNA/acridine orange FP displacement; AC50, µM; 1,000 tested, 8% active;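 active = fitted half-maximal concentration for signal loss at or below twice the highest dose tested, in every separate run, actives reach about 64 µM in these data; inconclusive = runs disagree, or flat partial signal loss, or poor fit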
Large screens that a line does not name were inactive (follow-up assays come after a bar, where shown).

O=C(N/N=C/c1cccc([N+](=O)[O-])c1)c1cc[n+](CCO)cc1	RAD52 anneal inh 82 | DNA binder FP inactive
O=C(CS(=O)c1ccccc1[N+](=O)[O-])Oc1ccc(Br)cc1 (stereo not drawn)	none
Oc1ccc(Nc2nc(N3CCCC3)c3ccccc3n2)cc1	RAD52 anneal inh 67 (no result: DENV2 CPE rescue, FGF22 binding, MLL AF4-AF9 inh) | DNA binder FP inactive
CC=Cc1ccc2n(c1=O)C[C@@H]1[C@@H](CO)[C@H](C(=O)NCCC)[C@H]2N1C(=O)c1ccncc1 (mixture of isomers)	DENV2 CPE rescue inconclusive (no result: FGF22 binding)
COc1cccc(C#Cc2ccc([C@H]3[C@H](CO)N4C(=O)CN(C(C)=O)C[C@@H]34)cc2)c1	none (no result: FGF22 binding)
Cc1ccc(S(=O)(=O)Nc2ccc3c(c2)C(=O)N([C@@H](C)CO)C[C@H](C)[C@@H](CN(C)S(=O)(=O)c2c(C)noc2C)OCCCC[C@@H](C)O3)cc1	none
O=C(C[C@H]1C=C[C@@H](NC(=O)C2CC2)[C@@H](CO)O1)Nc1nccs1	none
CCNC(=O)[C@H]1[C@H](CO)[C@H]2Cn3c(ccc(-c4ccc(F)cc4)c3=O)[C@@H]1N2Cc1ccccc1F	none
COc1cc(NCCCCC(C)N)c2nccc(C)c2c1 (stereo not drawn)	RAD52 anneal inh 75.8 | DNA binder FP inactive
Nc1ccc(Nc2ccncc2)cc1	RAD52 anneal inh 69 | DNA binder FP inactive
O=C(Cc1ccncc1)NCC[C@@H]1CC[C@H](NC(=O)Nc2cccc(F)c2)[C@H](CO)O1	none
O=C(NCC[C@H]1CC[C@@H](NS(=O)(=O)c2ccc(Cl)cc2)[C@H](CO)O1)Nc1ccc(F)cc1	none (no result: FGF22 binding)
CCOC(=O)c1c(CNc2ccncc2)n(C)c2cc(Br)c(O)cc12	RAD52 anneal inh 64 | DNA binder FP inactive
Cc1ccccc1Nc1nc(N)c2ccccc2n1	none
COc1ccc(NC(=O)Nc2ccc3c(c2)C(=O)N([C@@H](C)CO)C[C@@H](C)[C@@H](CN(C)Cc2ccc(C(=O)O)cc2)OCCCC[C@@H](C)O3)cc1	none
COc1cccc(C#Cc2ccc([C@H]3[C@@H](CO)N4C(=O)CN(C(=O)c5ccncc5)C[C@H]34)cc2)c1	none (no result: FGF22 binding)
C[C@H](CO)N1C[C@H](C)[C@H](CN(C)C(=O)c2ccccc2)Oc2cc(Br)ccc2S1(=O)=O	none
CN(C)CCCNC(=O)/C(=C\c1ccc(-c2ccc(Br)cc2)o1)NC(=O)c1ccccc1	RAD52 anneal inh 62.3, MLL AF4-AF9 inh 28.6 | DNA binder FP inactive
COc1cccc(-c2ccc([C@H]3[C@@H](CO)N4CCCCN(S(=O)(=O)c5cn(C)cn5)C[C@H]34)cc2)c1	none
S=C(Nc1ccccc1)N1CCN(c2ccccc2)CC1	none (no result: FGF22 binding)
CCN1CCCC1CNC(=O)c1ccc2c(c1)NC(=O)/C(=C\c1ccc(OC)c(OC)c1)S2 (stereo not drawn)	RAD52 anneal inh 73, DENV2 CPE rescue inconclusive, MLL AF4-AF9 inh 40 | DNA binder FP inactive
Cc1ccc(N=Nc2c(N)nn(-c3ccccc3)c2N)cc1	none
CCC(=O)N(C)C[C@@H]1Oc2cc(C#CCC3CCCC3)ccc2S(=O)(=O)N([C@@H](C)CO)C[C@H]1C	none
COc1ccc2c3c(n(C)c2c1)[C@@H](CO)N(S(C)(=O)=O)CC31CN(C(=O)C2CCC2)C1	none
COC(=O)N1C(=O)[C@](c2ccc(OC)cc2)(C(C)C)N1C(=O)OC	none
COc1ccc(NC(=S)NC23CN4CN(CN(C4)C2)C3)c(OC)c1	RAD52 anneal inh 86, FGF22 binding 44 | DNA binder FP inactive
COc1cccc(S(=O)(=O)NCC(=O)N2CCCCCC2)c1	RAD52 anneal inh 108 | DNA binder FP inactive
CC[N+](CC)(CC)CCCCOc1ccc2c(c1)C(=O)c1cc(OCCCC[N+](CC)(CC)CC)ccc1-2	RAD52 anneal inh 102 | DNA binder FP 21µM
CCOC(=O)c1c(C)n(-c2ccc(C)cc2)c2ccc(OCC(O)CN3CCN(C)CC3)cc12 (stereo not drawn)	RAD52 anneal inh 97, MLL AF4-AF9 inh 41 | DNA binder FP inactive
OC(CN1CCCCC1)Cn1c2ccccc2c2cc(Br)ccc21 (stereo not drawn)	RAD52 anneal inh 57.5 | DNA binder FP inactive
Cc1nc2cc(C(=O)O)ccc2n1C1CCCCC1	none
CCCCN(CCCNC(=S)NCCCc1cnc[nH]1)c1ccc(Br)cn1	RAD52 anneal inh 55.4 | DNA binder FP inactive
CC(C)NC(=O)NCC[C@H]1CC[C@H](NS(=O)(=O)c2ccccc2)[C@H](CO)O1	none (no result: FGF22 binding)
Cc1nc2cc(N)ccc2n1C1CCCCC1	RAD52 anneal inh 91 | DNA binder FP inactive
O=C(C[C@H]1CC[C@@H](NC(=O)CCN2CCCCC2)[C@H](CO)O1)Nc1ccccc1	none (no result: FGF22 binding)
CN(C)CCCn1c(=O)n(CCc2ccccc2)c(=O)c2c3c(sc21)CCCCC3	RAD52 anneal inh 55.7 | DNA binder FP inactive
CCCNC(=O)N[C@H]1CC[C@@H](CC(=O)N2CCN(C)CC2)O[C@H]1CO	none
CCOC(=O)c1c(CSc2ccc(CC)cc2)oc2ccc(O)c(CN(C)C)c12	RAD52 anneal inh 57.8 | DNA binder FP inactive
CN(C)CCCNC(=O)/C(=C/c1ccc(-c2ccc([N+](=O)[O-])cc2)o1)NC(=O)c1ccccc1	none
Cc1c2cnn(-c3ccccc3)c(=O)c2c(C)n1CCCC(=O)NCCN1CCN(C)CC1	RAD52 anneal inh 58, MLL AF4-AF9 inh inconclusive (no result: ERAP1 inh) | DNA binder FP inactive
C[C@@H]1CCCCO[C@@H](CN(C)Cc2ccc3c(c2)OCO3)[C@@H](C)CN([C@H](C)CO)C(=O)c2cc(NC(=O)NC3CCCCC3)ccc2O1	none
COc1ccc2c3c(n(C)c2c1)[C@@H](CO)N(C(=O)c1ccc(F)cc1)CC31CCN(CC2CCOCC2)CC1	none
CCOc1ccc(-c2nc(S(=O)(=O)c3ccccc3)c(N3CCOCC3)o2)cc1	none
COc1ccc(C(CCN2CCOCC2)c2c(OC)cc(OC)c3c(-c4ccccc4)cc(=O)oc23)cc1 (stereo not drawn)	RAD52 anneal inh 51 (no result: ERAP1 inh) | DNA binder FP inactive
C[C@H]1CN([C@@H](C)CO)C(=O)Cc2cc(NC(=O)Cc3cn(C)c4ccccc34)ccc2O[C@H]1CN(C)Cc1ccc(Cl)c(Cl)c1	none
Nc1ccc2nc[nH]c2c1	RAD52 anneal inh 84.5 | DNA binder FP inactive
CC[n+]1ccc(/C=C/c2ccc(N(C)C)cc2)c2ccccc21	RAD52 anneal inh 60, MLL AF4-AF9 inh 73 | DNA binder FP 13µM
CCCNC(=O)N1CC2(C1)CN(C(=O)c1ccncc1)[C@H](CO)c1[nH]c3cc(OC)ccc3c12	none
CN(C)CCOc1ccc2c(c1)C(=O)C(=Cc1ncc([N+](=O)[O-])n1C)C2	RAD52 anneal inh 88 | DNA binder FP inactive
COc1ccc2nc3cc(Cl)ccc3c(Nc3ccc(O)c(CN4CCN(C)CC4)c3)c2c1	RAD52 anneal inh 104, MLL AF4-AF9 inh 59 | DNA binder FP 6.1µM
